The record followed here is ChEMBL document CHEMBL1961873, “Compounds: GSK PKIS; Assays: Nanosyn kinase panel” (2012).

Experiment [1] concerns the target Rho-associated protein kinase 1 (Homo sapiens) (UniProt Q13464). To be noted: at 1 µM.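 Note: reported values are mean percent inhibition of ROCK1.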
The target in experiment [2] is Rho-associated protein kinase 2 (Homo sapiens) (UniProt O75116). To be noted: at 0.1 µM.
Experiment [3] shares this target. To be noted: at 1 µM.
The target in experiment [4] is Ribosomal protein S6 kinase alpha-1 (Homo sapiens) (UniProt Q15418). To be noted: at 0.1 µM.
Sequence of Ribosomal protein S6 kinase alpha-1 (Homo sapiens) (Q15418 whole entry): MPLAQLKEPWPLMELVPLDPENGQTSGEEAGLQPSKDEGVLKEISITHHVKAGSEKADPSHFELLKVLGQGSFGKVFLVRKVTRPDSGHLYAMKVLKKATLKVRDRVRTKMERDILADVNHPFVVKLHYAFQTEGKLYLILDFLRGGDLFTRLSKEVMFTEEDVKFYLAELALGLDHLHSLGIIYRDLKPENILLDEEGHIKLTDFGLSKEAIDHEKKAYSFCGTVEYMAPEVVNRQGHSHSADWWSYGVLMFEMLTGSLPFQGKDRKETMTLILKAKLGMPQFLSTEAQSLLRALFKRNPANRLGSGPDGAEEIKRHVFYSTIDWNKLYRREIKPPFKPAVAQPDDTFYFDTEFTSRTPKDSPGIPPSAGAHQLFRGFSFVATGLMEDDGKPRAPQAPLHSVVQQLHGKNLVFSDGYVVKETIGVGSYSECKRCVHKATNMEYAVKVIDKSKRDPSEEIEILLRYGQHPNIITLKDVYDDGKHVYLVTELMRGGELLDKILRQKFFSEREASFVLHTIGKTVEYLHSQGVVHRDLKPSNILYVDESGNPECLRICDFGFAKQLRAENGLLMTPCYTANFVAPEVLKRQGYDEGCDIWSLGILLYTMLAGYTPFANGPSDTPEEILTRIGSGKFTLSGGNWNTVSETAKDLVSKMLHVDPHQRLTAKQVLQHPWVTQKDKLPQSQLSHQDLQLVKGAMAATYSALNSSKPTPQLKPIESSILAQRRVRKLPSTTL
Experiment [5] shares this target. To be noted: at 1 µM.
For experiment [6], the target named is Ribosomal protein S6 kinase alpha-3 (Homo sapiens) (UniProt P51812). To be noted: at 0.1 µM.
The target is the same in experiment [7]. To be noted: at 1 µM.
The target in experiment [8] is Ribosomal protein S6 kinase alpha-2 (Homo sapiens) (UniProt Q15349). The settings on record: at 0.1 µM.
Sequence of Ribosomal protein S6 kinase alpha-2 (Homo sapiens) (Q15349 whole entry): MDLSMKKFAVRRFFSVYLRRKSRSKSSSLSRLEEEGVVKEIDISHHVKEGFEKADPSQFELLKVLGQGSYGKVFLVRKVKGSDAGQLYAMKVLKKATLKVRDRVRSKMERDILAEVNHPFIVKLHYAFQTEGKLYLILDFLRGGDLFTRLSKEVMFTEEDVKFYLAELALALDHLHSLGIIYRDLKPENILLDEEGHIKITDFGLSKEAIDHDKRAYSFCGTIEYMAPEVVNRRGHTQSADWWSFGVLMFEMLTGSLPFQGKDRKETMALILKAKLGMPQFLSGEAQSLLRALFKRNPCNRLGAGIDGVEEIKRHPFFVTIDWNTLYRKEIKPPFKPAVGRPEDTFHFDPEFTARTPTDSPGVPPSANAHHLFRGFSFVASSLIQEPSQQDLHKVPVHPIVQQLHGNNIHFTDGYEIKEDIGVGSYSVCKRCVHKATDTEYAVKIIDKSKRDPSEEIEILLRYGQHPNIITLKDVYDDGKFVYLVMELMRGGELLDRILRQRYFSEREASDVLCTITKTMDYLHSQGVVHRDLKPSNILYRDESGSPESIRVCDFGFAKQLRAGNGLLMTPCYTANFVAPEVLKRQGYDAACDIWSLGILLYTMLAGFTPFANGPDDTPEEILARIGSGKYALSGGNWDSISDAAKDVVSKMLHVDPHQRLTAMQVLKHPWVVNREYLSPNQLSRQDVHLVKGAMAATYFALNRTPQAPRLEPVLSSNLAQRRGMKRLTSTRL
For experiment [9] the target is unchanged. The settings on record: at 1 µM.
Experiment [10] concerns the target Ribosomal protein S6 kinase alpha-6 (Homo sapiens) (UniProt Q9UK32). The settings on record: at 0.1 µM.
For experiment [11] the target is unchanged. To be noted: at 1 µM.
Experiment [12] has as its target T1, Serine/threonine-protein kinase Sgk1 (Homo sapiens) (UniProt O00141).
T1 sequence (whole entry): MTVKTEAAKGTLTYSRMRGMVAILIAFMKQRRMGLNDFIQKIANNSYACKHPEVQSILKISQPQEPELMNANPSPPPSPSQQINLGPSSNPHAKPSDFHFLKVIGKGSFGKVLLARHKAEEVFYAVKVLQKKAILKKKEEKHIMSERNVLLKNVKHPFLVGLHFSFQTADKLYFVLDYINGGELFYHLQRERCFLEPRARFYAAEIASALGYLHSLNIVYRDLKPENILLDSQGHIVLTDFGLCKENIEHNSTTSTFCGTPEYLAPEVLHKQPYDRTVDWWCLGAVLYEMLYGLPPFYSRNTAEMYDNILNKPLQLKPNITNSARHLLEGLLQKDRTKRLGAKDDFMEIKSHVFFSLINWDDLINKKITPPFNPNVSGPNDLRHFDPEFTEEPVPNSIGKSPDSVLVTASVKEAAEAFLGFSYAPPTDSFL
To be noted: at 0.1 µM.

Experiment [13] has as its target T1, Serine/threonine-protein kinase Sgk1 (Homo sapiens). The settings on record: at 1 µM.
Experiment [14] addresses T2, Serine/threonine-protein kinase Sgk2 (Homo sapiens) (UniProt Q9HBY8).
T2 sequence (whole entry): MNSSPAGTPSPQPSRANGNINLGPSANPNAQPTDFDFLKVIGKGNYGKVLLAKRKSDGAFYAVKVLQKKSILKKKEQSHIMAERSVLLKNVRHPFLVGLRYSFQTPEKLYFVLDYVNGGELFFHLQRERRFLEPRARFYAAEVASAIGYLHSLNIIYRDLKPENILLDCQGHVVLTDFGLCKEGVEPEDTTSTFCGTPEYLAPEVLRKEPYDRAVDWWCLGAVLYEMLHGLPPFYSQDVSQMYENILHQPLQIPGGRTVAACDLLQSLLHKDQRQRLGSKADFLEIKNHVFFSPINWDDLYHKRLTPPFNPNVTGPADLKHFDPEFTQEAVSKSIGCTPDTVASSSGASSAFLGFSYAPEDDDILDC
The settings on record: at 0.1 µM.

Experiment [15] deals with T2, Serine/threonine-protein kinase Sgk2 (Homo sapiens). To be noted: at 1 µM.
For experiment [16], the target named is T3, Serine/threonine-protein kinase Sgk3 (Homo sapiens) (UniProt Q96BR1).
T3 sequence (whole entry): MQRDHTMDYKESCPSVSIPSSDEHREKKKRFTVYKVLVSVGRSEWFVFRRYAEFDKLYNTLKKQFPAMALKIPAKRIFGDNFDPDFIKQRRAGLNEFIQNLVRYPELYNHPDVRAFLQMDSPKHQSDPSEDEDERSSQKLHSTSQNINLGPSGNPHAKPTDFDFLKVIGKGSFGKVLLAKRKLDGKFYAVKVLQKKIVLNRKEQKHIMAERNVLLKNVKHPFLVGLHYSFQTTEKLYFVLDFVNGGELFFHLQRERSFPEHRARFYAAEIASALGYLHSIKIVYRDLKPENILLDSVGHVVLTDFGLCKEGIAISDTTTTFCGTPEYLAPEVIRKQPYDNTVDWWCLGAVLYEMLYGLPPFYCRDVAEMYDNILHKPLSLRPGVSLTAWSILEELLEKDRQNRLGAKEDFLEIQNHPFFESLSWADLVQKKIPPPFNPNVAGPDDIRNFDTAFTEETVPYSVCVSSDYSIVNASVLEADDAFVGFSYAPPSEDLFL
To be noted: at 0.1 µM.

Experiment [17] addresses T3, Serine/threonine-protein kinase Sgk3 (Homo sapiens). The settings on record: at 1 µM.
The target in experiment [18] is 5'-AMP-activated protein kinase catalytic subunit alpha-1 (Homo sapiens) (UniProt Q13131). The settings on record: at 0.1 µM.
Sequence of 5'-AMP-activated protein kinase catalytic subunit alpha-1 (Homo sapiens) (Q13131 whole entry, looked up): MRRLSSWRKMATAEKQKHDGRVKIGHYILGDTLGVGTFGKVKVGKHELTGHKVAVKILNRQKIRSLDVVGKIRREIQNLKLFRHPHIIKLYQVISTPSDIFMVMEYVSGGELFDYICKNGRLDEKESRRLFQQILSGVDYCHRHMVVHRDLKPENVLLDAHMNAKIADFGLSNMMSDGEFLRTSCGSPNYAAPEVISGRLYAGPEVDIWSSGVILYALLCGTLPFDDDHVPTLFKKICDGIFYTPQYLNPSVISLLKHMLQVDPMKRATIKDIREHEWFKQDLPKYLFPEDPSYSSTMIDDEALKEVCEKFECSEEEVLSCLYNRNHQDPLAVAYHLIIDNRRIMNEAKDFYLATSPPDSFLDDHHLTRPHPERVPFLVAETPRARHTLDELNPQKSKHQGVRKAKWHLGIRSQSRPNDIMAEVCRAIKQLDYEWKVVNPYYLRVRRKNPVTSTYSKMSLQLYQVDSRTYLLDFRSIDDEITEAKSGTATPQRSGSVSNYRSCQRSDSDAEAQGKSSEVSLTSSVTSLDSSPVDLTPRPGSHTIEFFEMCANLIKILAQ
The target is the same in experiment [19]. To be noted: at 1 µM.
For experiment [20], the target named is 5'-AMP-activated protein kinase catalytic subunit alpha-2 (Homo sapiens) (UniProt P54646). To be noted: at 0.1 µM.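 Note: mean inhibition measured on the AMPK complex of alpha2, beta1 and gamma1 subunits.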
Sequence of 5'-AMP-activated protein kinase catalytic subunit alpha-2 (Homo sapiens) (P54646 whole entry, looked up): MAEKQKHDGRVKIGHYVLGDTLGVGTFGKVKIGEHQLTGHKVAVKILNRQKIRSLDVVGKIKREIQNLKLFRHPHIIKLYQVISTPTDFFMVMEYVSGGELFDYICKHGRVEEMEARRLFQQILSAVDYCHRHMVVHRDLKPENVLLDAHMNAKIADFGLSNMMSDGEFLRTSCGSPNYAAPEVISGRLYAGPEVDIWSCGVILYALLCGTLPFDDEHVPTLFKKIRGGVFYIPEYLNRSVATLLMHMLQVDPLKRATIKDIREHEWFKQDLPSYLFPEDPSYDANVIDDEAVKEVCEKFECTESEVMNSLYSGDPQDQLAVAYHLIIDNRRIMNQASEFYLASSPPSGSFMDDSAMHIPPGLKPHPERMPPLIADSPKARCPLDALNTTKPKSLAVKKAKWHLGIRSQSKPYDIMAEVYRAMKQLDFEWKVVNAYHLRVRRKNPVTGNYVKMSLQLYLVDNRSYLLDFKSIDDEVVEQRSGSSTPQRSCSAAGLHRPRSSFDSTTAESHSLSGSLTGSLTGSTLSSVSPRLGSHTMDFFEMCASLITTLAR

Sequence of Rho-associated protein kinase 2 (Homo sapiens) (O75116 whole entry, looked up): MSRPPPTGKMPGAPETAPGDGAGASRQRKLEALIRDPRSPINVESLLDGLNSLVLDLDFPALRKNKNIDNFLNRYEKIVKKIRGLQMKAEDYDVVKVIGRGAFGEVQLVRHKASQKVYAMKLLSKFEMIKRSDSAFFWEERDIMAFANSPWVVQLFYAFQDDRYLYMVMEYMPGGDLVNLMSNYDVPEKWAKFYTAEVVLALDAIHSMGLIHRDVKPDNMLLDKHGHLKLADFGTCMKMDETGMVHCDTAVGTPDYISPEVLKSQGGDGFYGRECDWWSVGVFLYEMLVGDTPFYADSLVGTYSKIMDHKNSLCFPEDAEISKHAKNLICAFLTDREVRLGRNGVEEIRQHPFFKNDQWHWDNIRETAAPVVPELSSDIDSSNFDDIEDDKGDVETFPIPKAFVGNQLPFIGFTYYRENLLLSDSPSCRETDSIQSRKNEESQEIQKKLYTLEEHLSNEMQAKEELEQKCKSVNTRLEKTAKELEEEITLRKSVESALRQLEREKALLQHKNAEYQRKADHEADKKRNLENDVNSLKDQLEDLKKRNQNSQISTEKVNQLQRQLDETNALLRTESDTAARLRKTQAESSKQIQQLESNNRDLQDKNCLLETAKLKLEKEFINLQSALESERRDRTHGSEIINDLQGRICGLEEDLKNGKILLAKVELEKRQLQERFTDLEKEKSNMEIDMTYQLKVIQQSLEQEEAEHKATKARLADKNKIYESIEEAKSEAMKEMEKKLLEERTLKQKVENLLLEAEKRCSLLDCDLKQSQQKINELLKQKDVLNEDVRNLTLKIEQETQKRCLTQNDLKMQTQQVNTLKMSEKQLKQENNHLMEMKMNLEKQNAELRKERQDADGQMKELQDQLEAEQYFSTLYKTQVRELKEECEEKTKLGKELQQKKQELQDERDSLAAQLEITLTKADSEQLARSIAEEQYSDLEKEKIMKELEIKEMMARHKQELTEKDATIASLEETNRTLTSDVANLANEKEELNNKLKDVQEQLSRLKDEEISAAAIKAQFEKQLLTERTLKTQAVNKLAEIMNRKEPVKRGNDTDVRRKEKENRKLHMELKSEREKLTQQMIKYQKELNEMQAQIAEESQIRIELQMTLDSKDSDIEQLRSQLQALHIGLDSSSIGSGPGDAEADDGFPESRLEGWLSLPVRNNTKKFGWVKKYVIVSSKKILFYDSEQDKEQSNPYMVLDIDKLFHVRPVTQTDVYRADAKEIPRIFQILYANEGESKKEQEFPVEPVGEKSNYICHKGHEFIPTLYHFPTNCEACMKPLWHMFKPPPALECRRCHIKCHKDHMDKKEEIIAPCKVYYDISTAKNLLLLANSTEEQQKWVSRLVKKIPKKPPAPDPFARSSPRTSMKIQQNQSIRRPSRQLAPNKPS
Sequence of Ribosomal protein S6 kinase alpha-6 (Homo sapiens) (Q9UK32 whole entry): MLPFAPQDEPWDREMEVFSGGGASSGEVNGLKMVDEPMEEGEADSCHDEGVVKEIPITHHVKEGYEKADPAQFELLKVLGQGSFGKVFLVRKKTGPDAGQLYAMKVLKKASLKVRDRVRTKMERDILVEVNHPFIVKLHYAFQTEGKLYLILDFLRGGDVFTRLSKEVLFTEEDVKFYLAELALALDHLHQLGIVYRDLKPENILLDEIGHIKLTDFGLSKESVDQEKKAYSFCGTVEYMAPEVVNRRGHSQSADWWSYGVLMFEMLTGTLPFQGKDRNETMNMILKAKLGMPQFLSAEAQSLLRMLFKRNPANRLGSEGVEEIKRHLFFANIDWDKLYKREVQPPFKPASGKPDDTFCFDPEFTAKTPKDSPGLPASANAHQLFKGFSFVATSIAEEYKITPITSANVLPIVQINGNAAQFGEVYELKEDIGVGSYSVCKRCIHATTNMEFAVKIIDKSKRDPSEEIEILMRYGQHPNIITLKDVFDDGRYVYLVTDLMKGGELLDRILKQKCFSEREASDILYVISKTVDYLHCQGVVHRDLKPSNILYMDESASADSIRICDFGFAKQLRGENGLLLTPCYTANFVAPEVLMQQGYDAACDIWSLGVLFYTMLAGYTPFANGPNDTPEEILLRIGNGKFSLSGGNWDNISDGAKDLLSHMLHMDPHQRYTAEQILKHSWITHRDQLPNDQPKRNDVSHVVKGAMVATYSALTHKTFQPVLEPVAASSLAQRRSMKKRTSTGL

In general, inhibition refers to the drop in the measured response relative to a control, in per cent. On to `COc1cc(N2CCN(C(C)C)CC2)ccc1Nc1nc(Nc2ccc(F)cc2C(=O)NC[C@@H](O)CO)c2cc[nH]c2n1`, for which the inhibition in [1] stood at 2.04%; in [2], 4.24%; in experiment [3], 8.05%; in [4], 3.27%; in [5] it was 12.1%; in experiment [6], 2.71%. Besides, the inhibition came to 7.3% in experiment [7]; 3.45% in experiment [8]; 5.13% in experiment [9]; 2.51% in experiment [10]; 8.27% in experiment [11]; 4.42% in experiment [12]. In addition, the inhibition is 7.18% in experiment [13]; 2.67% in [14]; 4.33% in experiment [15]; 2.59% in experiment [16]; 6.24% in experiment [17]; 4.23% in experiment [18]. Moreover, the inhibition is 5.78% in experiment [19] and 2.37% in experiment [20].

`C[C@@H](Oc1cc(-n2cnc3ccc(OC4CCN(C)CC4)cc32)sc1C(N)=O)c1ccccc1Cl`: the inhibition amounted to 5.39% in experiment [1]; 1.57% in experiment [2]; 5.08% in [3]; 2.3% in [4]; 12.4% in experiment [5]; 3.29% in [6]. In addition, the inhibition was determined as 21.8% in experiment [7]; 4.54% in experiment [8]; 20.2% in [9]; 7.23% in experiment [10]; 40.4% in experiment [11]; 1.16% in experiment [12]. Further, the inhibition in [13] stood at 1.49%; in [14], 2.92%; in [15], 1.45%; in [16] it was 3.29%; in experiment [17] it was 2.26%; in [18] it was 5.35%. Further, the values for the inhibition in experiment [19] and in experiment [20] were 21.6% and 5.98%, respectively.

Regarding `NS(=O)(=O)c1ccc(Nc2cc(-c3ccc(O)c(F)c3)n[nH]2)cc1`, the inhibition is 1.73% in experiment [1]; -1.97% in experiment [2]; 3.32% in [3]; 4.13% in experiment [4]; 32.6% in experiment [5]; 13.1% in [6]. In addition, the inhibition in experiment [7] was 56.4%; in experiment [8] it was 16.5%; in experiment [9], 63.5%; in [10], 13.4%; in [11], 59.5%; in experiment [12], -0.99%. Moreover, the inhibition in experiment [13] is 3.11%; in experiment [14], -0.41%; in experiment [15], 3.07%; in experiment [16] it was 0.2%; in [17], -0.29%; in experiment [18] it was 0.53%. Also, the inhibition in experiment [19] was determined as 15.2%; in [20] it was 0.54%.

Consider `c1ccc(Oc2ccc(Nc3ncc(-c4ccccc4)o3)cc2)cc1`, for which the inhibition in [1] stood at 4.29%; in [2] it was 4.32%; in [3], 4.11%; in experiment [4] it was 1.98%; in [5] it was 3.12%; in experiment [6] it was 0.81%. Also, the inhibition in experiment [7] was 1.91%; in experiment [8], 0.83%; in experiment [9], 1.55%; in experiment [10], 0.67%; in experiment [11] it was 0.25%; in experiment [12] it was 2.19%. The inhibition in [13] is 2.9%; in [14] it was 6.17%; in experiment [15], 2.79%; in [16], 3.61%; in [17], 3.17%; in [18] it was 0.33%. Further, the inhibition amounted to 3.46% in experiment [19] and 1.31% in experiment [20].

Consider `O=C(NCC1CC1)c1ccc(-c2cccc(C(=O)NC3CC3)c2)cc1`, for which the inhibition in [1] was 2.85%; in experiment [2] it was 2.43%; in experiment [3], 1.11%; in [4] it was -0.06%; in [5], 0.15%; in [6], 0.89%. Further, the inhibition in experiment [7] was -1.16%; in experiment [8], 0.67%; in [9], 0.58%; in experiment [10], 0.55%; in experiment [11], 0.61%; in [12] it was 0.99%. Moreover, the inhibition in experiment [13] is 0.82%; in [14] it was 0.58%; in experiment [15], 3.1%; in experiment [16] it was 1.28%; in experiment [17] it was 1.29%; in experiment [18], 2.2%. Besides, the inhibition in experiment [19] was found to be 3.29%; in [20], 0.26%.

Take `NC(=O)c1ccc(Oc2nccc(-c3c(-c4ccc(F)cc4)ncn3C3CCNCC3)n2)cc1`: the inhibition in experiment [1] was 3.99%; in [2], 3.87%; in experiment [3], 4.42%; in experiment [4], 2.06%; in [5] it was 1.84%; in experiment [6], -0.35%. Besides, the inhibition in experiment [7] was 0.53%; in experiment [8], 3.21%; in [9], 4.43%; in [10], 1.77%; in [11] it was 3.24%; in [12] it was 2.88%. The inhibition was 3.6% in experiment [13]; 1.93% in experiment [14]; 4.5% in [15]; 3.5% in [16]; 2.61% in [17]; 2.33% in experiment [18]. In addition, the values for the inhibition in experiment [19] and in [20] were 3.68% and 7.31%, respectively.
